“And” between values parts separate entries of the source, which are not always exact repeats. Equal values may be shown once. More than one record can exist for a structure, and the calls need not agree. The source made the active and inactive calls. Rule for the calls: active = hit-call score of the fitted dose curve at least 0.9, where 1 is the maximum; inactive = score below 0.9.
How the values were obtained:
[1] = read-out: Vascular cell adhesion molecule 1 (VCAM1), VCAM1 (gene 7412); assay: BSK_4H_VCAM1: BioMAP Diversity Plus: 4H Assay for Vascular cell adhesion molecule 1 (VCAM1) Biomarker Activity (AID 2283033); conditions: primary human endothelial cells (HUVEC); actives raise or lower the signal
Outline: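 Primary human umbilical vein endothelial cells were exposed to chemicals for 24 h, after which VCAM-1 was quantified by ELISA. Responses were fitted bidirectionally against DMSO as negative control and activity baseline.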

[2] = read-out: Interferon-gamma inducible Protein 10 (IP10), CXCL10 (gene 3627); assay: BSK_BE3C_IP10: BioMAP Diversity Plus: BE3C Assay for Interferon-gamma inducible Protein 10 (IP10) Biomarker Activity (AID 2283034); conditions: primary human bronchial epithelial cells; actives raise or lower the signal
Outline: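 Human primary bronchial epithelial cells were exposed to chemicals for 24 hours, after which IP-10 levels were measured by ELISA. Data were fitted bidirectionally against DMSO, which served as the negative control and activity baseline.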

[3] = read-out: Monokine induced gamma interferon (MIG), CXCL9 (gene 4283); assay: BSK_BE3C_MIG: BioMAP Diversity Plus: BE3C Assay for Monokine induced gamma interferon (MIG) Biomarker Activity (AID 2283035); conditions: primary human bronchial epithelial cells; actives raise or lower the signal
Outline: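 ELISA read-out of MIG in human lung bronchial epithelial primary cultures, 24 h post-dosing. Bidirectional curve fit vs DMSO baseline.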

[4] = read-out: Plasminogen activator inhibitor-1 (PAI1), SERPINE1 (gene 5054); assay: BSK_BE3C_PAI1: BioMAP Diversity Plus: BE3C Assay for Plasminogen activator inhibitor-1 (PAI1) Biomarker Activity (AID 2283037); conditions: primary human bronchial epithelial cells; actives raise or lower the signal
Outline: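 Human primary bronchial epithelial cells were exposed to chemical for 24 h, then PAI-1 was quantified by ELISA. Activity was fitted bidirectionally relative to the DMSO negative control baseline.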

[5] = read-out: urokinase plasminogen activator (uPA), PLAU (gene 5328); assay: BSK_BE3C_uPA: BioMAP Diversity Plus: BE3C Assay for urokinase plasminogen activator (uPA) Biomarker Activity (AID 2283038); conditions: primary human bronchial epithelial cells; actives raise or lower the signal
Outline: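 Human primary bronchial epithelial cells were exposed to chemical for 24 h, then uPA levels were measured by ELISA. Responses were fitted bidirectionally against DMSO as negative control and baseline. Parallel SRB staining of total protein gauged overt cytotoxicity.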

[6] = read-out: Urokinase-type plasminogen activator receptor (uPAR), PLAUR (gene 5329); assay: BSK_BE3C_uPAR: BioMAP Diversity Plus: BE3C Assay for Urokinase-type plasminogen activator receptor (uPAR) Biomarker Activity (AID 2283039); conditions: primary human bronchial epithelial cells; actives raise or lower the signal
Outline: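 Primary human bronchial epithelial cells were dosed with chemical and harvested 24 h later; uPAR was quantified by ELISA. Activity was fitted bidirectionally against DMSO as negative control and baseline.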

[7] = read-out: Interleukin-6 (IL6), IL6 (gene 3569); assay: BSK_CASM3C_IL6: BioMAP Diversity Plus: CASM3C Assay for Interleukin-6 (IL6) Biomarker Activity for (AID 2283040); conditions: primary human coronary artery smooth muscle cells; actives raise or lower the signal
[8] = read-out: Tissue plasminogen activator (tPA), PLAT (gene 5327); assay: BSK_BE3C_tPA: BioMAP Diversity Plus: BE3C Assay for Tissue plasminogen activator (tPA) Biomarker Activity (AID 2283041); conditions: primary human bronchial epithelial cells; actives raise or lower the signal
Outline: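 Human primary bronchial epithelial cells were dosed with chemical and tPA biomarker levels measured by ELISA 24 hours later. Activity was fitted bidirectionally against DMSO as negative control and baseline.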

[9] = read-out: Interleukin-8 (IL8), CXCL8 (gene 3576); assay: BSK_CASM3C_IL8: BioMAP Diversity Plus: CASM3C Assay for Interleukin-8 (IL8) Biomarker Activity (AID 2283042); conditions: primary human coronary artery smooth muscle cells; actives raise or lower the signal;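 note: IL-8 protein level quantified by ELISA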
[10] = read-out: Transforming growth factor beta 1 (TGFb1), TGFB1 (gene 7040); assay: BSK_BE3C_TGFb1: BioMAP Diversity Plus: BE3C Assay for Transforming growth factor beta 1 (TGFb1) Biomarker Activity (AID 2283036); conditions: primary human bronchial epithelial cells; actives raise or lower the signal
Outline: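 Human primary bronchial epithelial cells (BE3C system) were dosed with chemical and TGF-b1 levels measured by ELISA at 24 h. Activity was fitted bidirectionally relative to DMSO negative control as baseline.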

Measured: AC50

C=CC(=O)OCCC(F)(F)C(F)(F)C(F)(F)C(F)(F)C(F)(F)C(F)(F)C(F)(F)C(F)(F)F
not listed: [10]
inactive: all other assays above

Oc1cc2ccccc2cc1O
inactive: all assays above

C=CC(=C)CC/C=C(\C)CCC=C(C)C
inactive: all assays above

COC1=CC(=O)C[C@@H](C)[C@]12Oc1c(Cl)c(OC)cc(OC)c1C2=O
not listed: [8]
inactive: all other assays above

O=C(O)CCC(F)(F)C(F)(F)C(F)(F)C(F)(F)C(F)(F)C(F)(F)F
not listed: [10]
inactive: all other assays above

CC[N+](CC)(CC)Cc1ccccc1
active: [7] 87.5 nM
inactive: all other assays above

Oc1ccc(Cc2ccccc2O)cc1
not listed: [10]
inactive: all other assays above

Clc1ccc(Nc2nnc(Cc3ccncc3)c3ccccc23)cc1
active: [4] 3.84 µM | [5] 5.6 µM
not listed: [2]
inactive: all other assays above

CCCCC=O
inactive: all assays above

Cc1[nH]nc2c1N=C(c1ccccc1Cl)c1cc([N+](=O)[O-])ccc1N2
active: [1] 2.56 µM | [2] 12.2 µM | [3] 19.3 µM | [10] 21.6 µM | [4] 1.62 µM | [8] 20 µM
inactive: [5] | [6] | [7] | [9]

O=C(c1ccccc1)c1ccccc1
inactive: all assays above

O=S(=O)(O)C(F)(F)C(F)(F)C(F)(F)C(F)(F)C(F)(F)C(F)(F)C(F)(F)C(F)(F)C(F)(F)C(F)(F)F
active: [2] 13.3 µM and 12 µM | [4] 7.29 µM and 5.4 µM | [6] 21.5 µM
inactive: [1] | [3] | [5] | [6] | [7] | [8] | [9]

Oc1c(Cl)cc(Cl)cc1Sc1cc(Cl)cc(Cl)c1O
inactive: [7] | [9]
active: [1] 12.8 µM | [2] 4.76 µM | [3] 6.66 µM and 7.75 µM | [4] 4.59 µM | [5] 5.33 µM and 5.44 µM | [6] 1.8 µM and 1.83 µM | [8] 4.32 µM and 3.03 µM

CN(C)CCOC(c1ccccc1)c1ccccc1
active: [1] 2.03 µM
inactive: all other assays above

O=C(O)CCC(F)(F)C(F)(F)C(F)(F)C(F)(F)C(F)(F)F
not listed: [10]
inactive: all other assays above

Cc1ccc(N=Nc2c(O)ccc3ccccc23)c(C)c1
active: [1] 9.98 µM | [2] 3.88 µM | [4] 10 µM | [5] 10 µM | [6] 4.02 µM
inactive: all other assays above

CC(=O)Nc1ccc(O)cc1
inactive: all assays above

O=C(CC(=O)C(F)(F)C(F)(F)C(F)(F)F)c1cccs1
active: [1] 27.6 µM and 31 µM | [2] 19.5 µM and 18.9 µM | [3] 24.6 µM and 42 µM | [4] 10.9 µM and 10 µM | [5] 47.4 µM and 46 µM | [6] 45.6 µM | [7] 38.1 µM and 20.8 µM | [8] 22.3 µM and 20.7 µM
inactive: [9]

O=P(O)(O)CCC(F)(F)C(F)(F)C(F)(F)C(F)(F)C(F)(F)C(F)(F)C(F)(F)C(F)(F)F
active: [8] 1.08 µM and 5.14 µM
not listed: [10]
inactive: all other assays above

O=C1NS(=O)(=O)c2ccccc21
inactive: all assays above
